Screens: PubChem BioAssay, National Center for Advancing Translational Sciences (NCATS)
SMN2 splice up = SMN2 splice variant enhancement; HEK293 SMN2-luciferase splicing reporter, luminescence, 30-36 h; Potency, µM (highest dose often 46.1 µM), for inactives: at the highest dose activity change, positive = activation, most hits filed as activators; 2.8% of 210,000 active; AID 1458; further: % of control where 0% means no effect; nearly all actives have a fitted effect of over 55% in size
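HEK293 cells carry an SMN2 […]–luciferase reporter in which exon 7 inclusion puts luciferase in frame. Cells were plated 10-12 h before compound addition, then incubated 30-36 h at 37C. ONE-Glo luminescence was read; sodium butyrate at 4.5 mM final served as control.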
Rab9 prom act = activators of Rab9 promoter; Huh7 Rab9 promoter-luciferase reporter, luminescence, 24 h; Potency, µM (titrated, usually from 9.22 µM), inactives show at the highest dose activation, negative = inhibition, most hits filed as activators; 2.8% of 320,000 active; further: % of control where 0% means no effect; nearly all actives have a fitted effect of over 60% in size
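Stable Rab9-luc Huh7, 1500 cells/well, 2 h settle; cmpd in DMSO, 24 h, 37 °C/5% CO2; luciferase reagent 10 min RT; luminescence.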
NPC1 prom act = NPC1 promoter activation; Huh7 NPC1 promoter luciferase reporter, 24 h; Potency, µM (top dose mostly 9.22 µM), inactives show at the highest dose activation, usual class: activators; 2.4% of 320,000 active; further: % of control where 0% means no effect; nearly all actives have a fitted effect of over 60% in size
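In 1536-well qHTS, Huh7 cells harboring an NPC1 promoter–luciferase construct received compound for 24 h; activation was quantified by luminescence following luciferase reagent addition.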
ELG1 genotox = inducers of genotoxicity in HEK293T ELG1-luciferase cells; HEK293T ELG1-luciferase reporter, luminescence, 16 h; Potency, µM (top dose mostly 46 µM), inactives show top-dose activity change, positive = activation, most hits filed as activators; 1.3% of 330,000 active; AID 504466; further: % of control where 0% means no effect; nearly all actives have a fitted effect of over 60% in size
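Reporter readout depends on ELG1 protein level, which increases with genetic stress. After 16 hr compound exposure at 37 °C, luciferase activity was quantified using ONE-Glo.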
FLuc counter = firefly luciferase modulation, counter-screen for miR-21 project. P08659. purified FLuc, Km substrates, luminescence inhibition. Potency, µM (series often up to 57.5 µM), without a hit: at the top dose activity change, negative = inhibition, usual class: inhibitors. 6.9% of 360,000 active. AID 588342;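 further: plate controls were vehicle for no effect and reference inhibitor for full effect; nearly all actives have a fitted effect of over 55% in size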
Target sequence (P08659 whole entry, looked up): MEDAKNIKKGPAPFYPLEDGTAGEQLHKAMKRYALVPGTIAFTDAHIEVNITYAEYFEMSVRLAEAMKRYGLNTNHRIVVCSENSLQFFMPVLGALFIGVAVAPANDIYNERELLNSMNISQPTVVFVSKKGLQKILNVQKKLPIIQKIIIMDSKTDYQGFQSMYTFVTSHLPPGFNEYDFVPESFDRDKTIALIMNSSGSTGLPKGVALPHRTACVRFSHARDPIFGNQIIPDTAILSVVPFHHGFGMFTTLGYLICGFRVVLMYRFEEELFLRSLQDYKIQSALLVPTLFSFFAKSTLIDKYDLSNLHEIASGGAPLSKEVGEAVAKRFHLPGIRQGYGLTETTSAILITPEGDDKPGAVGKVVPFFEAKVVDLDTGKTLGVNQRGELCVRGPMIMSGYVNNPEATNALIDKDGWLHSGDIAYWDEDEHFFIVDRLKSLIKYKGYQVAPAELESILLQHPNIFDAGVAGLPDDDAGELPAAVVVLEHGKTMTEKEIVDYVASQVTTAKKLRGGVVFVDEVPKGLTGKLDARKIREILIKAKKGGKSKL
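Purified P. pyralis luciferase (10nM final) with 10uM D-luciferin and 10uM ATP (Km levels) in 50mM Tris acetate pH 7.5, 10mM Mg acetate, 0.01% Tween-20, 0.05% BSA; qHTS 6-point titration, ~60 µM downward; luminescence read.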
Luc counter = counter-screen: inhibitors of Kinase-Glo firefly luciferase. Q27757. Kinase-Glo luciferase, ATP luminescence, 8 min. Potency, µM (titrated, usually from 38.3 µM), for inactives: at the top dose activity change, negative = inhibition, hits mostly inhibitors. 0.28% of 200,000 active. AID 1379; further: on the % scale 0 is the no-effect control and ±100 the full control effect; nearly all actives have a fitted effect of over 60% in size
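Substrate mix (final 50 mM imidazole pH 7.2, 50 mM KCl, 7 mM MgCl2, 10 uM ATP, 0.01% Tween 20, 0.05% BSA) plus pin-tool compound, then Kinase-Glo detection mix; 8 min ambient, luminescence read.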
Numbers without * were called inactive; ? = inconclusive; / = not tested or not shown; [ ] = dose if it differs, or a comment. An excerpt weighted towards active compounds, which were near 7.5% of everything screened. The call rests on the fitted dose curve; in most records, active means well fitted curve in the direction sought with a large enough effect; inconclusive means small, poorly fitted or top-dose-only effect, or another doubt; inactive means no such curve, though single readings can be large; an effect the other way counts as inactive or inconclusive. Potency means the concentration at half of the fitted maximal effect.

SMILES	SMN2 splice up	Rab9 prom act	NPC1 prom act	ELG1 genotox	FLuc counter	Luc counter
COCc1cc(C)nc2sc(C(=O)Nc3ccccc3O)c(N)c12	-11%	/	/	/	-1%	/
CCCCOC(=O)Nc1ccc(C(C)C)cc1	14µM*	?	?	?	9.5µM*	0%
COc1cc(CNC23CC4CC(CC(C4)C2)C3)ccc1OCc1ccccc1	-50%	-14%	-2%	-6%	-2%	-3%
Cc1coc2c(C)c3oc(=O)c(CCC(=O)N(C)CC(=O)O)c(C)c3cc12	/	-6%[1.84 µM]	1%	1%	-1%	/
Cc1cc2nc(-c3ccccc3)cc(=O)n2[nH]1	/	?	?	11%	6.7µM*	/
CCC(=O)Nc1cccc(-c2cn3ccccc3n2)c1	?	?	?	12%	11µM*	0%
COc1ccc([N+](=O)[O-])cc1NCc1ccccc1	32µM*	-3%	-4%	?	1%	-1%
O=C(CCC(=O)OCC(=O)c1ccc(Cl)cc1)NC1CCCCC1	-2%	2%	-1%	-1%	-16%	-5%
Cc1ccc(C(=O)N2CC(C)OC(C)C2)cc1[N+](=O)[O-] (stereo not given)	/	-3%	-9%	1%	-1%	-1%
Cc1cccc(OCCCC(=O)Nc2ccc(S(=O)(=O)Nc3onc(C)c3C)cc2)c1	10%	2%	0%	-2%	0%	-1%
Cc1ccc(-c2csc(NC(=O)CN3C(=O)CCC3=O)n2)cc1	9%	-22%	-2%	4%	-1%	-5%
COC(=O)CC(NC(=O)Nc1ccccc1F)c1ccc2c(c1)OCO2 (stereo not given)	/	0%	-4%	1%	3%	/
COc1ccccc1-c1c(C(F)(F)F)oc2c(CN3CCCCC3C)c(O)ccc2c1=O (stereo not given)	-5%	/	/	/	2%	/
O=C(N/N=C/c1ccccc1F)c1ccccc1OCc1ccccc1	/	-19%	-23%	-12%	17µM*	/
Cc1cc(NC(=O)c2cc(F)c(F)cc2Cl)no1	1%	3%	-1%	3%	-16%	-2%
CC(=O)Nc1ccc(C(=O)N/N=C/c2cccnc2)cc1	-96%[1.84 µM]	0%	-2%	2%	10%	-1%
Cc1c(NC(=O)Nc2ccc3c(c2)OCO3)cccc1[N+](=O)[O-]	/	?	3.2µM*	14%	?	/
COc1ccc(-c2nc3scc(CCNS(=O)(=O)c4ccc(F)cc4F)n3n2)cc1OC	/	/	/	/	-10%	/
N#CC1=C(S)N(c2ccccc2)C(c2cccs2)NC1=O (stereo not given)	24%	2%	6%	-3%	6%	6%
COc1cc(C)c(C(=O)Oc2cc(C)c(C(=O)O)c(O)c2)c(O)c1	/	7%	-2%	5%	19µM*	/
Cc1cc(N2CCOCC2)ccc1/C=C1/SC(=O)NC1=O	22µM*	?	?	?	15µM*	13%
CCN1C(=S)SC(=O)C1=C1C=C(C)N(CCOC)C(C)=C1	?	0.79µM*	0.4µM*	1.6µM*	2.4µM*	0%
O=C(Nc1nc2cc3c(cc2s1)OCCO3)c1ccco1	/	0.79µM*	?	?	0.11µM*	/
CCOC(=O)c1c(C)[nH]c(C(=O)C(C)Sc2ccc(Cl)cc2)c1C (stereo not given)	2%	?	14%	1%	27µM*	-3%
CCOC(=O)Cc1csc(NC(=O)c2cccc(N3C(=O)CCC3=O)c2)n1	/	19%	-1%	1%	-15%	/
Cn1c2ccccc2c2nnc(NN)nc21	/	-6%	3%	4%	-11%	/
Clc1ccc(-c2noc(CN3CCOCC3)n2)cc1	/	3.2µM*	2µM*	?	?	/
CCN=c1scc(-c2ccco2)n1/N=C/c1ccc(OC)c(O)c1	?	/	/	/	5.4µM*	-1%
Cc1ccc(OCC(=O)NNC(=S)NC(=O)C(C)(C)C)c(Br)c1	-47%	5%	1%	4%	27µM*	3%
CCC1=C2CC[C@H]3C(=O)N(C)C(=O)[C@H]3[C@H]2[C@@]2(C)C(=NCc3ccccc3)OC(=O)N2C1=O	-4%	/	/	/	/	-2%
